{
  "source": "PubChem BioAssay AID1159569",
  "about": "(Broad Institute, 2015)",
  "note": "Results with a measured potency or affinity are listed apart. Results filed as inconclusive are left out. Values without a mark were called inactive. How the calls were made is not given here.",
  "data": [
    {"assay": "toxicity to human HepG2 hepatoma cells – cell-based, plate reader, dry powder samples, cytotoxicity control, dose response (AID 1159569)", "conditions": "HepG2 cytotoxicity counterscreen; series mostly up to 50 µM; activity change, negative = cytotoxicity: at the top concentration", "values": [
      {"smiles": "COc1ccc(S(=O)(=O)Nc2ccc3c(c2)CC(=O)N([C@@H](C)CO)C[C@H](C)[C@H](CN(C)S(=O)(=O)c2ccc(OC)cc2)O3)cc1", "activity change, negative = cytotoxicity": "-25.8%"},
      {"smiles": "C/C=C/c1ccccc1[C@H]1[C@@H](C#N)N(C(=O)NC2CCCC2)[C@H]1CO", "activity change, negative = cytotoxicity": "-49.4%"},
      {"smiles": "CC(C)(C)S(=O)N1Cc2cc(C(=O)NCc3ccc(Oc4ccccc4)cc3)nc(-c3cccc(-c4cccc(F)c4)c3)c2[C@@H]1CCO", "note": "(stereo partly specified)", "activity change, negative = cytotoxicity": "2.11%"},
      {"smiles": "OC[C@H]1[C@@H](c2ccc(-c3cccnc3)cc2)[C@@H]2CN(CC3CC3)CCCCN12", "activity change, negative = cytotoxicity": "-6.11%"},
      {"smiles": "COc1ccc(NC(=O)N(C)C[C@H]2Oc3c(NC(=O)Nc4ccccc4)cccc3C(=O)N([C@@H](C)CO)C[C@H]2C)cc1", "activity change, negative = cytotoxicity": "-9.45%"},
      {"smiles": "COc1ccc(S(=O)(=O)Nc2cccc3c2O[C@H](CN(C)Cc2ccc(-c4ccccc4)cc2)[C@@H](C)CN([C@H](C)CO)C3=O)cc1", "activity change, negative = cytotoxicity": "-13.1%"},
      {"smiles": "C[C@H]1CN([C@@H](C)CO)C(=O)c2c(c3ccccc3n2C)-c2ccccc2CO[C@@H]1CN(C)C(=O)Nc1ccc(-c2ccccc2)cc1", "activity change, negative = cytotoxicity": "-18.3%"},
      {"smiles": "CC(C)NC(=O)Nc1ccc2c(c1)C(=O)N(C)[C@H]1CC[C@H](CC(=O)Nc3ccccc3)O[C@H]1CO2", "activity change, negative = cytotoxicity": "-9.14%"},
      {"smiles": "CC(C)(C)[S@](=O)N1Cc2cc(C(=O)N[C@@H]3CCN(Cc4ccccc4)C3)nc(-c3cccc(-c4cccnc4)c3)c2[C@@H]1CCO", "activity change, negative = cytotoxicity": "4.18% [at 18 µM]"},
      {"smiles": "COc1cccc(-c2cccc(-c3nc(C(=O)NCc4ccc(Oc5ccccc5)cc4)cc4c3[C@@H](CCO)N(S(=O)C(C)(C)C)C4)c2)c1", "note": "(stereo partly specified)", "activity change, negative = cytotoxicity": "-3.88%"},
      {"smiles": "COc1ccc(C#Cc2ccc3c(c2)O[C@@H](CN(C)S(=O)(=O)c2ccccc2F)[C@@H](C)CN([C@@H](C)CO)S3(=O)=O)cc1", "activity change, negative = cytotoxicity": "-31.4%"},
      {"smiles": "C[C@@H]1CN([C@@H](C)CO)C(=O)c2cccc(NC(=O)Nc3ccc4c(c3)OCO4)c2O[C@@H]1CN(C)C(=O)Nc1ccc2c(c1)OCO2", "activity change, negative = cytotoxicity": "-9.01%"},
      {"smiles": "COc1ccc(S(=O)(=O)Nc2ccc3c(c2)CC(=O)N([C@H](C)CO)C[C@H](C)[C@H](CN(C)S(=O)(=O)c2ccc(C)cc2)O3)cc1", "activity change, negative = cytotoxicity": "-7.31%"},
      {"smiles": "C[C@@H]1CN([C@H](C)CO)C(=O)c2cccc(NC(=O)Nc3cccc4ccccc34)c2O[C@@H]1CN(C)C(=O)Nc1ccc(C(F)(F)F)cc1", "activity change, negative = cytotoxicity": "-47%"},
      {"smiles": "C[C@@H]1CN([C@@H](C)CO)C(=O)c2cccc(NC(=O)Nc3ccccc3)c2O[C@@H]1CN(C)C(=O)Nc1ccc(F)cc1", "activity change, negative = cytotoxicity": "-2.4%"},
      {"smiles": "C[C@H]1CN([C@@H](C)CO)C(=O)Cc2cc(NC(=O)Nc3ccc(C(F)(F)F)cc3)ccc2O[C@@H]1CN(C)C(=O)Nc1ccc2c(c1)OCO2", "activity change, negative = cytotoxicity": "-11.8%"},
      {"smiles": "C[C@@H]1CN([C@H](C)CO)C(=O)c2cc(C#CCc3ccccc3)cnc2O[C@H]1CN(C)C(=O)C1CCC1", "activity change, negative = cytotoxicity": "-10.4%"},
      {"smiles": "OC[C@H]1CC[C@@H]2O[C@H](CCc3ccc(C#CCc4ccccc4)cc3)[C@H](n3cc(-c4ccccc4)nn3)C[C@@H]2O1", "activity change, negative = cytotoxicity": "-31.8%"},
      {"smiles": "COc1ccc2c3c(n(C)c2c1)[C@@H](CO)N(C(=O)c1ccc(F)cc1)CC31CN(C(=O)Nc2ccc(F)cc2)C1", "activity change, negative = cytotoxicity": "-19.1%"},
      {"smiles": "COc1ccc(NC(=O)N2CC3(C2)CN(C(=O)C2CCC2)[C@H](CO)c2c3c3ccc(OC)cc3n2C)cc1", "activity change, negative = cytotoxicity": "-15.6%"},
      {"smiles": "COc1ccc2c3c(n(C)c2c1)[C@@H](CO)N(C(=O)c1ccc(F)cc1)CC31CCN(C(=O)Nc2ccc(F)cc2)CC1", "activity change, negative = cytotoxicity": "5.35% [at 16 µM]"},
      {"smiles": "COc1ccc(C#Cc2ccc3c(c2)O[C@H](CN(C)S(=O)(=O)c2ccccc2F)[C@@H](C)CN([C@H](C)CO)S3(=O)=O)cc1", "activity change, negative = cytotoxicity": "-10.9%"},
      {"smiles": "C[C@@H](NC(=O)C[C@H]1C[C@@H]2c3cc(NS(=O)(=O)c4ccc(F)cc4)ccc3O[C@@H]2[C@H](CO)O1)c1ccccc1", "activity change, negative = cytotoxicity": "-16.7%"},
      {"smiles": "O=C(c1ccc(F)cc1)N1CC(=O)N2[C@H](C1)[C@@H](c1ccc(-c3cccnc3)cc1)[C@@H]2CO", "activity change, negative = cytotoxicity": "-6.43%"},
      {"smiles": "C[C@@H]1CN([C@H](C)CO)S(=O)(=O)c2ccc(C#Cc3ccccc3F)cc2O[C@H]1CN(C)C(=O)c1ccc2c(c1)OCO2", "activity change, negative = cytotoxicity": "-31.9%"},
      {"smiles": "C[C@H](CO)N1C[C@H](C)[C@H](CN(C)S(=O)(=O)c2ccc([N+](=O)[O-])cc2)OCc2ccccc2-c2c(n(C)c3ccccc23)C1=O", "activity change, negative = cytotoxicity": "-28.4%"},
      {"smiles": "OC[C@H]1[C@H](c2ccccc2)C2(CN(Cc3ccccc3F)C2)N1Cc1ccccc1F", "activity change, negative = cytotoxicity": "-54.7%"},
      {"smiles": "C[C@@H]1CN([C@@H](C)CO)C(=O)c2cccc(NC(=O)c3nc4ccccc4s3)c2O[C@H]1CN(C)C(=O)NC1CCCCC1", "activity change, negative = cytotoxicity": "-13.8%"},
      {"smiles": "C[C@@H]1CN([C@H](C)CO)C(=O)c2cc(NC(=O)Nc3ccc(C(F)(F)F)cc3)ccc2O[C@H]1CN(C)C(=O)Nc1cccc2ccccc12", "activity change, negative = cytotoxicity": "-5.2%"},
      {"smiles": "CCCC#Cc1ccc([C@H]2[C@@H](CO)N(C(=O)C3CCCCC3)[C@H]2C#N)cc1", "activity change, negative = cytotoxicity": "-36.5%"},
      {"smiles": "O=C(c1ccccc1F)N1CC(=O)N2[C@H](CO)[C@H](c3ccc(-c4cccnc4)cc3)[C@H]2C1", "activity change, negative = cytotoxicity": "-2.27%"}
    ]}
  ]
}
